mHTT CaM bind = mHTT-calmodulin interaction abrogation; actives 3.6% (n = 190,000); inhibition, % at 15 µM; AID 1671202; AlphaScreen His-mHTT/GST-CaM binding, luminescence; P42858;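 note: 0% = both proteins with DMSO and 100% = one protein alone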
Pf apPOL block = Pf-apPOL DNA polymerase inhibition | Recombinant Pf-apPOL, molecular beacon fluorescence, 1.5 h | inhibition, % at 10 µM | actives 0.25% (n = 210,000)
* hit, by the source's call; · = no result shown; ! = not active in a repeat. A selection: hits, their analogues and other compounds. The true share with any hit is near 3.5%. Cut-off read from the data, not from the text of the source: active = inhibition above about 50%; inactive = the rest.

SMILES | mHTT CaM bind | Pf apPOL block
CC(=O)N1N=C(c2ccc(Br)cc2)CC1c1ccc(N(C)C)cc1 (configuration not stated) | 74* | -10
COCc1nn(C)c2c1CN(S(=O)(=O)c1c(C)n[nH]c1C)CC2 | 5 | 4
O=C(CSc1nc(-c2ccccc2)c(-c2ccccc2)o1)N1CCOCC1 | 56*! | 10
CN(C)c1ccc(/C=C/C=C/c2cc[n+](C)cc2)cc1 | 60* | -14
Cc1ccc(CNC(=O)CN(Cc2ccc(C)cc2)S(=O)(=O)c2ccc(C)cc2)cc1 | 13 | -4
COc1ccc(Cc2nnc(NC(=O)Nc3cccs3)o2)cc1 | 54* | -1
COc1ccc(CN2CCc3nc(N4CCCC4)ncc3C2)c(OC)c1 | 99* | 1
O=C(Nc1ccc2c(c1)OCO2)C1CCN(c2cncnc2N2CCCCC2)CC1 | 29 | 5
COc1cc(CNC2CCCCCC2)c([N+](=O)[O-])cc1OC | 0 | 0
Cc1nc(-c2cccnc2)nc2c1CCC(=O)N2Cc1cccs1 | 3 | -6
Cc1ccccc1CNC(=O)c1c(C)noc1-c1ccccc1C | -12 | 2
CCOc1ccc(-c2csc(NC(=O)c3cncc(Br)c3)n2)cc1 | 1 | -6
COc1cc([N+](=O)[O-])cc2[nH]c(-c3ccccc3)cc12 | -2 | -3
CCN(CC)CCNC(=O)CN1N=C(c2ccc(Cl)cc2)CCC1=O | 0 | -92
O=C(NCCc1csc(C2CCCN(C(=O)c3ccsc3)C2)n1)C1CC1 (configuration not stated) | -4 | -1
O=C1CNC(=S)N1CCc1c[nH]c2ccccc12 | · | 12
CC(=O)Oc1cc(C(=O)N(c2ccc(C)cc2)C2C=CS(=O)(=O)C2)cc(OC(C)=O)c1OC(C)=O (configuration not stated) | 96* | 90*
Cc1ccc(S(=O)(=O)N=C(CN2CCCCC2)N2CCCC2)cc1 | 2 | 4
Cc1ccc(CC(=O)Nc2ccc3ncnc(N4CCCCC4)c3c2)cc1 | 14 | 2
CC(CCC(=O)N=Nc1c(O)[nH]c2ccc(Cl)cc12)C1CCC2C3C(O)CC4CC(O)CCC4(C)C3CCC12C (configuration not stated) | 43 | 1
O=C(NCCCn1nc(-c2ccc(Cl)cc2)ccc1=O)C1CCCC1 | -9 | -25
CCOC(=O)C(C)Oc1cc2c(C(=O)OC(C)C)c(C)oc2cc1Br (configuration not stated) | -23 | -3
COc1ccc(NC(=O)C2CC(=O)N(c3ccc(C)c(Cl)c3)C2)cc1 (configuration not stated) | 1 | 1
N#CC1=C(N)Oc2n[nH]c(-c3ccccn3)c2C1c1ccco1 (configuration not stated) | 91* | 0
O=C(c1ccc(SCc2cccnc2)c([N+](=O)[O-])c1)N1CCOCC1 | 4 | -1
SMILES | mHTT CaM bind | Pf apPOL block
O=C(NCc1ccc(F)cc1)N1CCC(Nc2cccnc2)C1 (configuration not stated) | -2 | -4
N#CC(=Cc1[nH]c2ccccc2c1O)C(N)=NCCc1ccccc1 | 19 | -6
O=C(NN1CCOCC1)c1ccc(Br)cc1 | -7 | 56*
COc1ccc2[nH]cc(CCN3CC(C(=O)Nc4nnc(C(C)(C)C)s4)CC3=O)c2c1 (configuration not stated) | 14 | -2
COc1ccc(CC(=O)Nc2sc3c(c2C(N)=O)CCCCCC3)cc1OC | 6 | -1
O=[N+]([O-])c1ccc(C2Nc3ccc(Cl)cc3C(c3ccccc3)O2)cc1 (configuration not stated) | 82* | -5
COc1ccc(-c2ccc3nc(N4CCC(C(=O)N5CCOCC5)CC4)sc3n2)cc1 | 3 | 2
Cc1cc(C)c(S(=O)(=O)N=C2C=CC(=O)C=C2)cc1C | 30 | 6
COc1ccc(N2CCN(CC(O)COC3CC(C)CCC3C(C)C)CC2)cc1 (configuration not stated) | 62* | 0
COc1cc2c(cc1OC)C(COc1ccccc1OC)N(C(=O)C(C)C)CC2 (configuration not stated) | 9 | 0
Nc1ccc(S(N)(=O)=O)cc1 | -4 | ·
N#Cc1c(NC(=O)/C=C/C(=O)O)sc2c1CCC2 | -1 | ·
O=C1N=C(c2ccccc2)S/C1=C\c1cccs1 | 62* | -11
O=[N+]([O-])c1ccc(O)c(C2Oc3ccccc3C3CC(c4cccs4)=NN32)c1 (configuration not stated) | 62* | 3
COc1nn(C)cc1C(=O)N1CCCC(C(=O)Nc2ccc3c(c2)Cc2ccccc2-3)C1 (configuration not stated) | 21 | 7
CN(C)C(=O)NC(Nc1cccc([N+](=O)[O-])c1)C(Cl)(Cl)Cl (configuration not stated) | 0 | -2
O=C(NCCc1ccc(F)cc1)C1CC(=O)N(CCc2c[nH]c3ccc(F)cc23)C1 (configuration not stated) | 31 | 0
COc1cc(/C=C2\C(=O)NN(c3ccc(Cl)c(Cl)c3)C2=O)ccc1O | 34 | -5
CCOC(CNC(=O)c1ccc(N2CCc3ccccc32)c([N+](=O)[O-])c1)OCC | 56* | -6
NC(Cc1c[nH]c2ccc(O)cc12)C(=O)O (configuration not stated) | · | -2
O=C(NCc1ccc2c(c1)OCO2)c1cccnc1SCc1cccc(F)c1 | -2 | -67
CC(Cl)C(=O)N1CCC2(CC1)NC(=O)c1cc(Br)ccc1N2 (configuration not stated) | -2 | -4
COc1ccc(OCC(=O)N2CCC(Cc3nc4cccnc4n3C)C2)cc1 (configuration not stated) | 8 | 2
Cc1cc(C)cc(NC(=O)C2CCc3sc(C(=O)N4CCOCC4)cc3C2)c1 (configuration not stated) | 30 | 1
O=C(CCC(=O)Nc1nccs1)Nc1nccs1 | -8 | ·
SMILES | mHTT CaM bind | Pf apPOL block
COc1ccccc1CN1CCc2nc(N3CCN(c4ccccc4)CC3)ncc2C1 | 24 | 2
CCOc1ccc(N2CC(c3nnc(NC(=O)c4ccc(C)cc4)o3)CC2=O)cc1 (configuration not stated) | 60* | -2
Cc1c(NC(=O)c2ccc(N(C)C)cc2)cccc1[N+](=O)[O-] | 11 | -2
COc1ccc2cc(C(=O)NC(C)=O)c(=Nc3ccc(C(F)(F)F)cc3)oc2c1 | 3 | 66*
O=C(c1ccc2c(c1)C1C=CCC1C(c1ccc([N+](=O)[O-])cc1)N2)N1CCOCC1 (configuration not stated) | 70* | -12
O=C1CC(c2ccccc2)CC2=C1C(c1cccc(C(F)(F)F)c1)Nc1ccccc1N2 (configuration not stated) | 61* | -16
N#Cc1ccc(C(=O)N2CCCC(c3ccnc(Nc4ccccc4F)n3)C2)cc1 (configuration not stated) | 0 | 0
O=C(c1ccccc1F)N1CCN(C(C(=O)N2CCCCC2)C2CCCC2)CC1 (configuration not stated) | 1 | 3

Screening results (PubChem BioAssay)
